High-throughput results deposited in PubChem BioAssay by several laboratories.
sPLA2-III inh = Blocks human group III sPLA2 activity. Q9NZ20. QFRET BODIPY PC-A2 liposome hydrolysis, fluorescence. inhibition, % at 12.2 µM. 370,000 tested, 0.56% active. AID 743126;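 active means inhibition above mean plus 3 SD of compounds lying within the high and low control bounds, cut at about 19% in these data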;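 further: 0% = median of test compound wells and 100% = no enzyme DMSO wells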
SUMO HTRF inh = inhibitors of human SUMOylation (UBC9) | P63279 | HTRF SUMOylation assay, SAE1/SAE2 + UBC9, in vitro | inhibition, % at 35 µM | 290,000 tested, 0.36% active; in the data active means inhibition above about 50%, passing the limit was not always enough
Target sequence (P63279 whole entry, looked up): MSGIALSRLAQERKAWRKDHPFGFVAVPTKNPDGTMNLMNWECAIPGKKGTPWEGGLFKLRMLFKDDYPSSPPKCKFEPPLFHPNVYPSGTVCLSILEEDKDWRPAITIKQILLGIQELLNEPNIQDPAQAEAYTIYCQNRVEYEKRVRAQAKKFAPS
UBC13 polyUb = human UBC13 polyubiquitination inhibition; 330,000 tested, 0.47% active; P61088; inhibition, % at 20 µM; UBC13 polyubiquitin chain formation, TR-FRET; in the data active means inhibition above about 45%, passing the limit was not always enough
Target sequence (P61088 whole entry, looked up): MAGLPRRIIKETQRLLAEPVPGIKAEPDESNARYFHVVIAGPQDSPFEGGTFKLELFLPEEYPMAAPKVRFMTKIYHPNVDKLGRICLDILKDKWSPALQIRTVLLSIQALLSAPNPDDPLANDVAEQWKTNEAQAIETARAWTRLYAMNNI
NR3A LBD binder = NR3A (human) ligand-binding domain modulation. NR3A LBD differential scanning fluorimetry, Tm shift; 0% = protein alone, 100% = glycine-bound protein. Tm shift relative to glycine control, % at 25 µM. 340,000 tested, 2.5% active. AID 1259313;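 active means melting temperature shift of at least 10% of the positive control shift, at one fixed dose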
sPLA2 confirm = human GIII-sPLA2 inhibition, confirmation. shares compounds with sPLA2-III inh. recombinant hGIII-sPLA2, BODIPY PC-A2 QFRET fluorescence. inhibition, % at 12.2 µM. 2,000 tested, 34% active. AID 743280;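 active means mean inhibition across triplicates above the hit cutoff set in the earlier primary screen, cut at about 19% in these data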;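 further: 0% = enzyme with DMSO and 100% = DMSO wells lacking enzyme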
535nm interf = 535nm fluorescence interference, HGIII-sPLA2 counter-screen; inhibition, % at 12.2 µM; AID 743282; shares compounds with sPLA2-III inh; BODIPY FL product fluorescence interference, QFRET; 2,000 tested, 8.5% active;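 active means average inhibition above the solvent-only control mean plus 3 SD, cut at about 6% in these data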;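 further: 0% = DMSO with substrate plus product and 100% = DMSO with substrate alone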
535nm interf DR = interferes with 535nm fluorescence in dose response counter-screen; shares compounds with sPLA2-III inh; BODIPY FL product fluorescence interference, cell-free; IC50, µM; 240 tested, under 10 active;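 active means IC50 at or below 10 µM; inactive means IC50 above 10 µM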
* marks the source's active call; other numbers are inactive results; ? = inconclusive; / = not tested or not shown. Only some compounds are listed: those with a hit (about 3.3% of all), similar ones and a draw of the others.

SMILES	sPLA2-III inh	SUMO HTRF inh	UBC13 polyUb	NR3A LBD binder	sPLA2 confirm	535nm interf	others
CCC(=O)Nc1ccc(C(=O)NNC(=O)CCCCC(=O)NNC(=O)c2ccc(NC(=O)CC)cc2)cc1	22*	/	/	/	2	-10
Fc1ccccc1-c1nc(N2CCCCC2)c2ccccc2n1	21*	-3	-4	1	-5	-14
Cc1ccc(-n2c(=S)[nH]c3c(oc4ccccc43)c2=O)cc1	25*	-3	?	0	5	-3
C/C(=N/NS(=O)(=O)c1ccc(C)cc1C)c1ccc2c(c1)OCO2	18	-4	-11	0	/	/
CCn1c(/C=C/c2c(C)n(CC)c3ccccc23)nc2ccccc2c1=O	24*	-2	11	10	0	-9
COC(=O)c1cc(-c2cnc(OC)nc2OC)c(=O)n2c1CCC2	13	/	/	/	/	/
O=C(Nc1ccc2c(c1)OCO2)N1CCC(c2nc3ccc(Cl)cc3[nH]2)CC1	-6	/	/	/	/	/
O=C(NNc1nc(-c2ccc(Br)cc2)cs1)c1ccco1	46*	-4	-9	-2	45*	12*
Cc1ccccc1NC(=O)c1ccc(CN2CC(=O)N3CCCCC3C2=O)cc1 (stereo not given)	19*	17	2	-1	-4	-3
COc1cc(NC(=O)CSc2nnnn2Cc2ccccc2)cc(OC)c1	-5	-4	-6	1	/	/
CC(C)C(=O)Nc1ccc(C(=O)NNC(=S)NC(=O)c2ccccc2[N+](=O)[O-])cc1	21*	-8	-22	-2	18	-4
CC(C)C[C@H]1CNC(=O)C(=O)N1C[C@@H]1CCCN1C[C@H](Cc1ccccc1)N1C[C@H](CC(C)C)N(CCc2ccccc2)C(=O)C1=O	5	/	/	/	/	/
COc1cccc(C2c3c(ncn(-c4ccccc4)c3=N)Oc3ccc4ccccc4c32)c1 (stereo not given)	-9	/	/	/	/	/
COc1ccc2cc(C3CC(c4ccco4)=NN3S(C)(=O)=O)c(Cl)nc2c1 (stereo not given)	6	24	-5	0	/	/
Cc1ccccc1-c1cc(C(=O)Nc2sc(C)c(C)c2C(N)=O)c2ccccc2n1	2	15	-11	7	/	/
CN1C(=O)C[C@@](C#N)(C(=O)NCc2ccccc2)[C@H]1c1ccccc1	-1	/	/	/	/	/
CC(C)(C)NC(=S)NNC(=O)c1ccccc1Cl	22*	-4	6	1	23*	-5
Cc1cc(-c2n[nH]c(=S)n2CC(C)C)cs1	20*	16	-7	-1	24*	0
COc1ccc(CCN2CCCn3c2nc2c3c(=O)n(CC(C)C)c(=O)n2C)cc1OC	24*	3	-1	1	13	-17
CC(=O)c1cc(CN2C(=O)CCC2=O)cs1	20*	18	5	1	-4	0
C/C(=N\NC(=O)c1nnn(-c2nonc2N)c1CN(C)c1ccccc1)c1ccc(O)cc1	-3	-26	-2	6	/	/
COCCOC(=O)C1=C(C)NC(=S)NC1/C=C/c1ccccc1 (stereo not given)	22*	-10	0	-3	14	-9
N#C/C(C(N)=O)=c1/ccc2c(c1)N1C3=C(CCCC3)CC3CCCCC31N=2 (stereo not given)	26*	-58	-83	2	45*	1	535nm interf DR=>122
O=C(CCCOc1ccc(Cl)cc1Cl)N/N=C/c1ccccc1	-6	9	11	2	/	/
Cc1cc(-c2nc3ncccc3o2)ccc1NC(=S)NC(=O)c1ccco1	21*	17	13	-1	8	-22
SMILES	sPLA2-III inh	SUMO HTRF inh	UBC13 polyUb	NR3A LBD binder	sPLA2 confirm	535nm interf	others
CCOc1ccccc1/C=N/n1c(COc2ccccc2)n[nH]c1=S	23*	-26	-5	4	19*	6.9*
COc1ccc(Br)cc1CN(C)C(=O)Cc1ccc(OC)c(S(=O)(=O)N2CCOCC2)c1	7	/	4	-3	/	/
CC(C)[C@H]1Cn2nncc2Cn2c3ccccc3c(=O)n21	9	/	/	/	/	/
C=CCN1C(=O)[C@H](CC(=O)NCc2cccc3ccccc23)[C@@]2(C(=O)OCC)CCCC=C12	-3	/	/	/	/	/
O=C1C(=O)N(Cc2ccc(-c3ccccc3)cc2)c2ccc(OC(F)(F)F)cc21	26*	/	/	/	34*	1	535nm interf DR=>122
CC(OC(=O)c1nn(C)c(=O)c2ccccc12)C(=O)NC1CCCCC1C (stereo not given)	19*	/	3	3	-2	-5
S=c1[nH]nc(-c2ccco2)n1-c1cccc2ccccc12	21*	4	5	2	25*	3
O=C(O)c1cccc(NC(CNS(=O)(=O)c2ccc(Cl)cc2)c2ccccc2)c1 (stereo not given)	-53	20	-4	-7	/	/
CCOc1ccccc1NC(=O)C(Sc1nnc2ccccn12)c1ccccc1 (stereo not given)	4	6	-10	-1	/	/
CC(C)(CO)CNc1ccn2nccc2n1	22*	/	/	/	0	-2
CCc1ccc2cccc3c2c1N=CN3C	22*	/	-46	1	22*	4
COc1ccc(/C=C/C(=O)OCC(=O)NCc2ccco2)cc1OC	-3	11	4	-1	/	/
Oc1ccc(/C=N/NC(=S)Nc2cccnc2)c(O)c1O	-5	?	/	2	/	/
COc1cccc(-n2c(N)c(C#N)c3ccc([N+](=O)[O-])cc3c2=O)c1	26*	19	-6	/	6	-1
CCOc1ccc(NC(=O)COc2ccc(-n3cnnn3)cc2)cc1	-4	/	0	-7	/	/
Cc1ccc(-n2nnnc2SCC(=O)Nc2sc(C)c(C)c2C#N)cc1C	-4	8	2	-3	/	/
CC(C)=C1C(=O)NN(c2ccc(F)c(Cl)c2)C1=O	-13	23	-15	0	/	/
Cc1ccc(NC(=O)CSc2nc(C)cc(=O)[nH]2)c(C)c1	-2	/	/	/	/	/
COc1ccc(-n2c(SCC(=O)NNC(=S)Nc3ccc(C)cc3)nnc2-c2ccccc2)cc1	31*	/	/	/	18	-3
O=C1CC(N2CCCN(Cc3ccccc3)CC2)=NC(=O)N1c1ccc(Br)cc1	1	/	/	/	/	/
CCCC(=O)NC(c1ccccc1Cl)c1ccc2cccnc2c1O (stereo not given)	30*	93*	-38	-7	26*	1
CCOC(=O)C1=C(C)N(C)C(=S)NC1c1ccccc1Cl (stereo not given)	21*	-5	-8	1	19	-5
CCCCNC(=S)NNC(=O)CCn1cc(C)cn1	12	7	14	0	/	/
